Measured potencies and affinities stand elsewhere.
What was measured:
Klebsiella pneumoniae = conditions: Concentration 20 uM; ASSAY_TEST Inhibition of Bacterial Growth; detection method Absorption (OD600); MEDIA CAMHB; plate type 384well; NBS; CORNING #3640; time 18 hr
Candida albicans = conditions: 20 µM
Cryptococcus neoformans = conditions: Concentration 20 uM; ASSAY_TEST Inhibition of Fungal Growth; detection method Resazurin; Absorption (OD600-OD570); plate type 384well; NBS; CORNING #3640

| SMILES | Inhibition (Klebsiella pneumoniae) [%] | Inhibition (Candida albicans) [%] | Inhibition (Cryptococcus neoformans) [%] |
| --- | --- | --- | --- |
| Cc1ccc2[nH]c3c(NCCN(C)C)ncnc3c2c1 | 16.4 | 2.94 | -5.96 |
| COc1ccc(-c2cnc3cnc(-c4cccc(OC(C)C)c4)cn23)cc1 | 4.82 | 11.6 | -13.72 |
| CCNC(=O)C(C)Nc1nc(-c2cccnc2)nc2sc(C)c(C)c12 (stereo unspecified) | -9.71 | 5.77 | -4.41 |
| COc1ccccc1C(C)NCC(=O)Nc1cc(C(F)(F)F)ccc1Cl (stereo unspecified) | 14.48 | 1.66 | -4.09 |
| COc1ccc(C2=NN(C3CCCCCC3)C(=O)[C@@H]3CC=CC[C@H]23)cc1OCCCCOc1ccc(-c2nnn[nH]2)cc1 | 8.89 | 6.64 | -7.83 |
| N#Cc1ccc(-c2ccc(OCC(N)=O)cc2)cc1 | 5.71 | 3.25 | -13.05 |
| CCCn1c(CNc2ccccc2O)nc2ccccc21 | 12.8 | -0.42 | -15.95 |
| Cc1c[nH]c(CCNC(=O)c2cc(-c3ccc(Cl)cc3)cs2)n1 | 19.09 | 2.87 | -12.96 |
| CCc1nc2ccc(Cl)cn2c1C(=O)NCc1ccc(N2CCC(c3ccc(OC(F)(F)F)cc3)CC2)cc1 [TELACEBEC] | 18.33 | 2.34 | -3.29 |
| CS(=O)(=O)Cc1nc2ccccc2oc1=O | 16.91 | 1.55 | -16.09 |
| N#Cc1ccc(-c2cnc(N)c(-c3ccc(C(N)=O)cc3)n2)cc1 | 16.03 | 4.25 | -3.91 |
| CCCc1ccc(S(=O)(=O)Nc2ccc(CN3CCN(CC4CC4)CC3)cc2)cc1 | 16.66 | 4.6 | -0.39 |

From ChEMBL document CHEMBL4513149, “CO-ADD screening of MMV (CH) - MMV compounds” (2021)
